Screening results as filed in PubChem.
Compounds with a hit are over-represented: about 10% of the library has one in this group of screens.
HEK293 tox = cytotoxic compounds in HEK 293 cells. HEK 293 viability, ATP luminescence (CellTiter-Glo), 48-72 h. Potency, µM (highest dose often 115 µM), usual class: inhibitors. actives 6.6% (n = 94,000); also: nearly all actives have a fitted effect of over 60% in size
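HEK 293 seeded at 250 cells/well receive compound via pintool. After 48 or 72 hr at 37 degree Celsius, 5% CO2 and 95% humidity, CellTiter-Glo is dispensed and luminescence read following 10 min at room temperature.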
NPR1 antag = blocks ANP-stimulated signaling of human Npr1 receptor; HEK293 hNpr1 GloSensor cGMP, ANP-stimulated luminescence; Potency, µM (highest dose often 46.3 µM), hits mostly inhibitors; actives 1.6% (n = 76,000); calls by dose curve; also: nearly all actives have a fitted effect of over 60% in size
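HEK293 cells stably expressing human Npr1 and cGMP GloSensor pGS-40F, loaded 2 h with 2% GloSensor reagent, given compound 30 min at room temperature. Luminescence read before and 20 min after 0.1 nM hNppA.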
Luciferase inh = blocks purified firefly luciferase enzyme activity. AID 1347043. actives 2.5% (n = 76,000). purified P. pyralis luciferase, luminescence, biochemical. Potency, µM (titrated, usually from 115 µM), hits mostly inhibitors; also: nearly all actives have a fitted effect of over 65% in size
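Inhibitors were tested against purified firefly luciferase in a biochemical, low-substrate format (both substrates at 10uM) and luminescence measured with a CCD imager.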
GPT2 inh = inhibitors of human GPT2 alanine aminotransferase. actives 0.25% (n = 100,000). Potency, µM (titrated, usually from 57.7 µM), most hits filed as inhibitors. Recombinant GPT2, coupled pyruvate oxidase/HRP Amplex Red fluorescence; also: nearly all actives have a fitted effect of over 60% in size
Target sequence (Q8TD30 whole entry, looked up): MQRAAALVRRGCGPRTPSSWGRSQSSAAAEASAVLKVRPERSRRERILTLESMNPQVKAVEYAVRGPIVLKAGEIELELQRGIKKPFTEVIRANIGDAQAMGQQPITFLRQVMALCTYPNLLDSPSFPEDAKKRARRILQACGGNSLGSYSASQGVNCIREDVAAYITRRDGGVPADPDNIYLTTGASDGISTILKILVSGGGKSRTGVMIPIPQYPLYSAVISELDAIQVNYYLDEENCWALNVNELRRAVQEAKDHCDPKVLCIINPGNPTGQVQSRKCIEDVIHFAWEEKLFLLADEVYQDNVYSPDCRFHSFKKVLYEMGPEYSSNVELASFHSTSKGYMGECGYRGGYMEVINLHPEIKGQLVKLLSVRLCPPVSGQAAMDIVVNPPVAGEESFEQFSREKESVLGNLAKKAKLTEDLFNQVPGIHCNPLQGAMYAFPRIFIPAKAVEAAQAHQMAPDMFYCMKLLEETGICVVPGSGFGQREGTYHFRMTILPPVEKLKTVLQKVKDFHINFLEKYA
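GPT2 10ng/uL, a-KG 250uM, L-Ala 2mM, HEPES pH7.5 + 0.0001% Tween; 30 min RT. Then Amplex mix (PO/HRP/ThPP), 30 min RT dark, fluorescence. AOA 50uM used as positive control.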
NIH3T3 tox = kills NIH 3T3 cells; NIH 3T3 viability, CellTiter-Glo ATP luminescence, 48-72 h; Potency, µM (series often up to 96.7 µM), usual class: inhibitors; actives 4.3% (n = 94,000); AID 1345082; also: nearly all actives have a fitted effect of over 55% in size
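ATP-dependent luminescence (CellTiter-Glo) served as the viability signal for NIH 3T3 cells treated with compound for 48 or 72 hr at 37 °C.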
Large screens that a line does not name were inactive. Unless noted, calls follow the shape of the dose curve; as a rule, active = well fitted curve in the direction sought with a large enough effect; inconclusive = small, poorly fitted or top-dose-only effect, or another doubt; inactive = no such curve, though single readings can be large; an effect the other way counts as inactive or inconclusive.

CCC1C(=O)NCCN1Cc1cn(-c2cccc(F)c2)nc1-c1ccc(C)o1 (stereo not drawn)	HEK293 tox inconclusive, Luciferase inh 28.2µM, NIH3T3 tox inconclusive
COc1ccccc1CN1CCc2nc(C(=O)N3CCOCC3)oc2CC1	HEK293 tox 100µM, NIH3T3 tox inconclusive
O=C(c1ccc(F)c(F)c1)N1CCN(c2cc(-c3ccc(F)cc3)[nH]n2)CC1	HEK293 tox inconclusive, NPR1 antag inconclusive, NIH3T3 tox inconclusive
O=C1NCCCCCCN(Cc2ccncc2)[C@@H]2CN(C(=O)CCc3c[nH]c4ccccc34)CC[C@@H]12	none
O=C(NCc1ccccc1)C1CCCN(c2ccnc3ccnn23)C1 (stereo not drawn)	HEK293 tox 100µM, NIH3T3 tox inconclusive (no result: NPR1 antag, Luciferase inh)
COCCNC(=O)C1(C)CCc2cnc(Nc3cccc(OC)c3)nc21 (stereo not drawn)	HEK293 tox inconclusive, NIH3T3 tox inconclusive
O=C(NC1CCN(c2ccc3nnc(-c4ccccc4)n3n2)C1)c1ccccc1Cl (stereo not drawn)	HEK293 tox 35µM, NIH3T3 tox 32µM (no result: NPR1 antag, Luciferase inh, GPT2 inh)
Cc1cc2c(-c3cccc(CO)c3)nc(-c3c(C)noc3C)cc2[nH]1	HEK293 tox inconclusive, NIH3T3 tox 35µM
CCOC(=O)C1(Cc2ccccc2F)CCCN(C(=O)C2=C(C)OCCO2)C1 (stereo not drawn)	HEK293 tox inconclusive
COc1ccccc1CN1CC(c2noc(-c3ccc(C)cc3C)n2)CC1=O (stereo not drawn)	HEK293 tox 40µM, NIH3T3 tox inconclusive
CCCn1ncc(CN(C)CC2CCN(CCc3ccc(Cl)cc3)CC2)c1C	HEK293 tox 22.4µM, NIH3T3 tox 35.5µM
Cc1noc2c(-c3cccc(O)c3)cc(-c3ccccc3)nc12	HEK293 tox 50µM, NIH3T3 tox 28µM
Cn1ncc2c(C(=O)NCCc3c[nH]c4ccccc34)cc(-c3ccc(C(F)(F)F)cc3)nc21	HEK293 tox inconclusive, NIH3T3 tox 40µM (no result: NPR1 antag, Luciferase inh, GPT2 inh)
CC[C@@]1(C(=O)O)C[C@H](C(=O)NCCOC)[C@H](c2ccc(OC)cc2)N1C	none
O=C(NCc1cccc(Cl)c1)C1CCCN(c2ccnc3ccnn23)C1 (stereo not drawn)	HEK293 tox inconclusive, NIH3T3 tox inconclusive (no result: NPR1 antag, Luciferase inh)
COc1cccc(-c2ccc(CN3CCCC3C(=O)NCc3ccc(F)cc3)cc2)c1 (stereo not drawn)	HEK293 tox inconclusive, NIH3T3 tox inconclusive (no result: NPR1 antag, Luciferase inh)
O=C(NCc1cccc(-c2ccccc2)c1)C1CC(=O)N(C2CC2)C1 (stereo not drawn)	none
CCOC(=O)C1(Cc2ccccc2Cl)CCN(C(=O)c2ccsc2)CC1	HEK293 tox 79µM, Luciferase inh 25µM
COCCCNc1ncccc1-c1cc(-c2ccccc2)nc2c(C)noc12	HEK293 tox 112µM, NIH3T3 tox inconclusive
COc1cc(O)cc(/C=C/c2cccc(O)c2)c1	none (no result: HEK293 tox, NPR1 antag, Luciferase inh, NIH3T3 tox)
COCCN1CCOc2nc(-c3ccc(Oc4ccccc4)cc3)ncc2C1=O	HEK293 tox 56µM, NPR1 antag 22µM, Luciferase inh 22µM, NIH3T3 tox inconclusive
FC(F)(F)C1CN(c2ccc3cc(Cl)ccc3n2)CCO1 (stereo not drawn)	HEK293 tox inconclusive, Luciferase inh 25.1µM, NIH3T3 tox inconclusive
Cc1nc2c(c(-c3ccc(Cl)cc3)n1)CCN(C(=O)C(C)(C)C)CC2	GPT2 inh inconclusive, NIH3T3 tox inconclusive
O=C(NCc1ccccc1)c1ccc2c(c1)n(Cc1ccc(F)cc1)c(=O)c1ccnn12	HEK293 tox 28µM, NIH3T3 tox 32µM
CN(C)C(=O)c1nc(-c2ccc(Cl)cc2)c2ccccn12	HEK293 tox 100µM, Luciferase inh inconclusive, NIH3T3 tox inconclusive
CC1(C(=O)Nc2ccccc2)COCc2cnc(Nc3ccccc3)nc21 (stereo not drawn)	HEK293 tox 79.4µM, NIH3T3 tox inconclusive
CCCNC(=O)Cn1cccc1-c1nc(-c2ccc(OC)c(F)c2)no1	none
CC(=O)NCCCC(=O)N1Cc2ccccc2OC2(CCN([S+](C)(=O)[O-])CC2)C1	none (no result: NPR1 antag, Luciferase inh)
O=C(C1CC1)N1CCCN(CCc2ccccc2)c2ccccc21	HEK293 tox inconclusive, NIH3T3 tox 32µM
Cc1ccc([S+](=O)([O-])N2CCCC(C(=O)N3CCC(N4Cc5cccn5C4=O)CC3)C2)cc1 (stereo not drawn)	HEK293 tox 45µM, NIH3T3 tox inconclusive (no result: NPR1 antag, Luciferase inh)
O=C(c1ccc(CN2C(=O)NC3(CCOCC3)C2=O)cc1)N1CCc2ccccc2C1	GPT2 inh inconclusive
CC(C)NC(=O)N[C@H]1CCN2C(=O)c3cc(-c4ccc(F)cc4F)ccc3NC(=O)[C@H]12	HEK293 tox inconclusive
COc1cccc(CN2CCc3c(cc(C(=O)Nc4cc(C)ccc4C)n3C)C2)c1	HEK293 tox inconclusive, Luciferase inh 32µM, NIH3T3 tox inconclusive
CC(C)N1C[C@H](O)C[C@H]1c1nnc2n1CCN(C(=O)CCC1CCCC1)C2	none
Oc1ccccc1CN1C[C@H](O)C[C@H]1c1nc(-c2ccc3c(c2)OCO3)no1	Luciferase inh inconclusive
CC(C)CNC(=O)c1cc(-c2ccc(F)cc2)c2nncn2n1	HEK293 tox inconclusive, NIH3T3 tox 45µM (no result: NPR1 antag, Luciferase inh)
CC(C)c1noc(-c2cn(C3CCN(C(=O)c4cccc(F)c4)C3)nn2)n1 (stereo not drawn)	HEK293 tox inconclusive, NPR1 antag inconclusive, NIH3T3 tox inconclusive
CC(C)NC(=O)C1CCCN(Cc2cccc(-c3ccc(F)cc3F)c2)C1 (stereo not drawn)	HEK293 tox 35µM, NIH3T3 tox inconclusive (no result: NPR1 antag, Luciferase inh)
COc1ccccc1-c1ccc2c(C(=O)NCCCc3ccccc3)nn(C)c2n1	HEK293 tox inconclusive, NIH3T3 tox inconclusive (no result: NPR1 antag, Luciferase inh)
COc1ccc(C(=O)N2CCC(N3C[C@H](O)C[C@H]3C(=O)NC3CCCCC3)CC2)c(OC)c1	NIH3T3 tox inconclusive
C=CCN1C[C@@H]2C[C@@H](C(N)=O)N(C(=O)CC3CCCC3)c3cccc(c32)[S+]1(=O)[O-]	HEK293 tox inconclusive, NIH3T3 tox inconclusive (no result: NPR1 antag, Luciferase inh)
COc1cccc(-c2cc(C(=O)NCC#N)c3cnn(C)c3n2)c1	HEK293 tox inconclusive, NIH3T3 tox 40µM (no result: NPR1 antag, Luciferase inh, GPT2 inh)
COc1ncccc1-c1nc(-c2c(C)noc2C)cc2cc(C(C)C)oc12	HEK293 tox 89.1µM, NIH3T3 tox inconclusive
Cc1noc(C)c1Cn1cc2c3c(cccc31)[C@H](CC(C)C)N[C@H](C(=O)N1CCOCC1)C2	HEK293 tox inconclusive
O=C(CC1CCCN(c2cn[nH]c(=O)c2)C1)Nc1ccccc1F (stereo not drawn)	none
O=C(C1CCC1)N1CCC[C@H](n2c(=O)n(CC3CC3)c3cccnc32)C1	HEK293 tox inconclusive, NIH3T3 tox inconclusive (no result: NPR1 antag, Luciferase inh)
Cc1cc(S(=O)(=O)N2CCC(c3noc(COc4ccc(F)cc4)n3)CC2)ccc1F	HEK293 tox 25µM, NPR1 antag inconclusive, NIH3T3 tox 35µM
O=C(NC1CCCC1)c1ccc(-c2ccc(N3CCSCC3)nc2)cc1	HEK293 tox inconclusive
Cc1ccc(C)c(CN2C[C@@H]3C(=O)N(CCN4CCc5ccccc5C4)C(=O)[C@@H]3C2)c1	HEK293 tox inconclusive, NIH3T3 tox inconclusive
O=C(c1ccccc1)N1CCC(c2nc(C3CCOCC3)no2)C1 (stereo not drawn)	none
